Only some compounds are listed: those with a hit (about 3.3% of all), similar ones and a draw of the others.
AmpC no deterg: AmpC beta-lactamase inhibition without detergent. AID 485341. P00811. AmpC nitrocefin hydrolysis, absorbance 480 nm, 0.0001% Triton. Potency, µM (highest dose often 57.1 µM), most hits filed as inhibitors. 330,000 tested, 0.52% active; further: nearly all actives have a fitted effect of over 20% in size
Target sequence (P00811 whole entry, looked up): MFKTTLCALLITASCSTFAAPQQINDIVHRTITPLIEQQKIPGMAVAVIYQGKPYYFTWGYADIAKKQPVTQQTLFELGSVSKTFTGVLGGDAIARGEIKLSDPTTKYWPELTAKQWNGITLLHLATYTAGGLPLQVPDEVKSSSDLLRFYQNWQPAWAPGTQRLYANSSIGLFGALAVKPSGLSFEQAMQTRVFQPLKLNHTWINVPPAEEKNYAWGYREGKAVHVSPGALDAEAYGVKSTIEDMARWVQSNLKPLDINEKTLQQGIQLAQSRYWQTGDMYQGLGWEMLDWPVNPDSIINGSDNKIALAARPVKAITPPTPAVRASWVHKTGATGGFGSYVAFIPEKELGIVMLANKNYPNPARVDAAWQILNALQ
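AmpC (5.3 nM in the dispensed reagent) in 20 mM phosphate pH 7.0 with 0.01% (detergent screen) or 0.0001% Triton X-100 was preincubated with compounds for 15 min at room temperature. Nitrocefin was then added from an 800 uM solution, and hydrolysis was followed at 480 nm.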
Sm TGR block: S. mansoni TGR enzyme inhibition; purified TGR, DTNB reduction, TNB absorbance 405 nm; Potency, µM (highest dose often 114 µM), hits mostly inhibitors; 360,000 tested, 3% active; further: nearly all actives have a fitted effect of over 60% in size
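TGR 20 nM + NADPH 100 uM (dispensed conc.), cpd preinc 15 min RT; start with NADPH (500 uM addition) then DTNB (15 mM addition). Kinetic TNB absorbance, 405 nm filter. Four-parameter Hill fit across titration.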
AmpC detergent: AmpC beta-lactamase inhibition with detergent present. P00811. AmpC hydrolysis of nitrocefin, absorbance 480 nm, 0.01% Triton. Potency, µM (doses to about 114 µM), usual class: inhibitors. 370,000 tested, 0.041% active; further: nearly all actives have a fitted effect of over 25% in size
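20 mM phosphate pH 7.0 + 0.01% (detergent screen) or 0.0001% Triton X-100; 5.3 nM AmpC reagent; cpd preinc 15 min RT; nitrocefin (800 uM stock) to start; A480 q20 s × 4 min; Activity was normalised to no-enzyme and no-compound control wells.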
Hits are given with their value. The call rests on the fitted dose curve; in most records, active means well fitted curve in the direction sought with a large enough effect; inconclusive means small, poorly fitted or top-dose-only effect, or another doubt; inactive means no such curve, though single readings can be large; an effect the other way counts as inactive or inconclusive.

What do the screens show for `Cc1ccc(C)c(S(=O)(=O)N2CCN(C(=O)CCC(=O)c3cc(C)sc3C)CC2)c1`?
AmpC no deterg: inactive; Sm TGR block: inactive; AmpC detergent: inconclusive

What do the screens show for `O=C(O)/C=C/C(=O)NNC(=O)c1ccccc1Br`?
AmpC no deterg: inactive; Sm TGR block: 3.5µM; AmpC detergent: inactive

How did CC(=O)/C=C\c1cn(-c2ncc(C(F)(F)F)cc2Cl)c2ccccc12 do in these assays?
AmpC no deterg: inconclusive; Sm TGR block: inactive; AmpC detergent: inactive

Results for COCCCNc1ncnc2c1sc1nc(-c3ccco3)c3c(c12)CC(C)(C)OC3 ?
AmpC no deterg: inactive; Sm TGR block: 16µM; AmpC detergent: inactive

Results for FC(F)(F)c1ccc(/C=N/n2c(C3CCCCC3)n[nH]c2=S)cc1 ?
AmpC no deterg: inactive; Sm TGR block: inactive; AmpC detergent: inactive

What do the screens show for `O=C(c1ccco1)N1CCN(C(=O)c2cccc3c2C(=O)N(Cc2cccnc2)C3)CC1`?
AmpC no deterg: inactive; Sm TGR block: inactive; AmpC detergent: inactive

What do the screens show for `N=C1S/C(=C\c2ccco2)C(=O)N1c1ccc2c(c1)OCO2`?
AmpC no deterg: inactive; AmpC detergent: inactive

Results for COc1ccccc1NCC(=O)N/N=C/c1c(O)ccc2ccccc12 ?
AmpC no deterg: inactive; Sm TGR block: inactive; AmpC detergent: inactive

How did CCCOC(=O)c1ccc(NC(=O)C2C3C=CC(O3)C2C(=O)O)cc1 (stereo not given) do in these assays?
AmpC no deterg: inactive; Sm TGR block: 20µM; AmpC detergent: inactive

Results for COC(=O)COc1c(/C=C\c2nc(O)c([N+](=O)[O-])c(=O)[nH]2)cccc1OC ?
AmpC no deterg: inactive; Sm TGR block: inconclusive; AmpC detergent: inactive

How did CN(Cc1ccccc1)C(=O)CC(=O)N(C)Cc1ccccc1 do in these assays?
AmpC no deterg: inactive; Sm TGR block: inactive; AmpC detergent: inactive

Results for O=C(c1ccco1)N1CCN(C(=O)c2cccc3c2C(=O)N(C2CCCCC2)C3)CC1 ?
AmpC no deterg: inactive; Sm TGR block: 50µM; AmpC detergent: inactive

Results for COc1ccc(S(=O)(=O)NC(C)C(=O)NCc2cccnc2)cc1C (stereo not given) ?
AmpC no deterg: inactive; Sm TGR block: inactive; AmpC detergent: inconclusive

Results for C=CCOc1ccc(CNc2ccc(NC(=O)CC(C)C)cc2)cc1OC ?
AmpC no deterg: inactive; Sm TGR block: inactive; AmpC detergent: inactive

What do the screens show for `CN(CCc1ccccn1)C(=O)Nc1cccc(Cl)c1`?
AmpC no deterg: inactive; Sm TGR block: inactive; AmpC detergent: inactive

How did COc1ccc(NC(=O)CCc2nnc3ccc(NCc4ccc5c(c4)OCO5)nn23)cc1 do in these assays?
AmpC no deterg: inactive; Sm TGR block: inactive; AmpC detergent: inconclusive

How did CCCCCCSc1nc(O)c(C2OC(=O)c3c2ccc(OC)c3OC)c(=O)n1-c1ccccc1 (stereo not given) do in these assays?
AmpC no deterg: inactive; Sm TGR block: 13µM; AmpC detergent: inactive

How did O=C(OCc1ccccn1)c1ccc(COc2ccc3ccccc3c2)o1 do in these assays?
AmpC no deterg: inactive; Sm TGR block: inconclusive; AmpC detergent: inactive

What do the screens show for `N#Cc1nc(COc2ccccc2Cl)oc1NCc1ccco1`?
AmpC no deterg: inactive; Sm TGR block: 22µM; AmpC detergent: inactive

Results for O=C1N/C(=C/c2ccc(N3CCOCC3)o2)C(=O)N1c1ccccc1 ?
AmpC no deterg: inactive; Sm TGR block: 8.9µM; AmpC detergent: inactive

How did O=C(N/C(=C\c1ccccc1)C(=O)N1CCOCC1)c1ccco1 do in these assays?
AmpC no deterg: inactive; Sm TGR block: inactive; AmpC detergent: inactive

What do the screens show for `C=CCNC(=O)c1ccc(C2SCC(=O)N2Cc2ccco2)cc1` (stereo not given)?
AmpC no deterg: inactive; Sm TGR block: 28µM; AmpC detergent: inactive

How did O=C(Nc1nc2ccc(F)cc2s1)c1nc(S(=O)(=O)Cc2ccccc2)ncc1Cl do in these assays?
Sm TGR block: inconclusive; AmpC detergent: inactive

How did O=Cc1c(Cl)nc2ccccn2c1=O do in these assays?
AmpC no deterg: inactive; Sm TGR block: inconclusive; AmpC detergent: inactive

How did CNc1ccc(C(=O)OCC(=O)Nc2ccnn2C(C)C)cc1[N+](=O)[O-] do in these assays?
AmpC no deterg: inactive; Sm TGR block: inactive; AmpC detergent: inactive

Results for Cc1ccnc(NC(=O)c2cccc(NC(=O)c3ccccc3C)c2)c1 ?
AmpC no deterg: inactive; Sm TGR block: inactive; AmpC detergent: inactive

What do the screens show for `Cc1ccc(SCC(=O)c2c(C)nc3cc(C)ccn23)cc1`?
AmpC no deterg: inactive; Sm TGR block: inactive; AmpC detergent: inactive

How did COc1cc2c(cc1OC)C(C)N(C(=O)c1cc3n(n1)C(C(F)(F)F)CC(c1ccco1)N3)CC2 (stereo not given) do in these assays?
AmpC no deterg: inactive; Sm TGR block: 25µM; AmpC detergent: inconclusive

Results for O=c1c2ccccc2nc2n1CCCS2 ?
AmpC no deterg: inactive; Sm TGR block: inactive; AmpC detergent: inactive

What do the screens show for `CCCC[n+]1c(C)sc2ccc(C)cc21`?
AmpC no deterg: inactive; Sm TGR block: inactive; AmpC detergent: inactive

Results for O=C1CC(N2CCOCC2)C(=O)N1c1ccc(Cl)cc1 (stereo not given) ?
AmpC no deterg: inactive; Sm TGR block: 22µM; AmpC detergent: inactive

How did Cc1ccc(S(=O)(=O)Cc2ccc(C(=O)N3CCC(C(N)=O)CC3)o2)cc1 do in these assays?
AmpC no deterg: inactive; Sm TGR block: inactive; AmpC detergent: inactive

What do the screens show for `CCCC(O)(c1ccc(Cl)cc1)C(CN1CCOCC1)c1ccccc1` (stereo not given)?
AmpC no deterg: inactive; Sm TGR block: inactive; AmpC detergent: inconclusive

Results for Cc1nc2sc3c(NCc4ccco4)ncnc3c2c2c1COC(C)(C)C2 ?
AmpC no deterg: inactive; Sm TGR block: inconclusive; AmpC detergent: inactive

What do the screens show for `CCCN(CCC)CCNC(=O)c1cc2c(=O)n(C)c3ccccc3c2n1C`?
AmpC no deterg: inconclusive; Sm TGR block: 50µM; AmpC detergent: inconclusive

How did COc1ccc(-c2noc(CCC(=O)NCCc3ccccc3)n2)cc1 do in these assays?
AmpC no deterg: inactive; Sm TGR block: inactive; AmpC detergent: inactive

What do the screens show for `Cc1nn(CC(=O)Nc2ccc(N3CCOCC3)cc2)c(C)c1[N+](=O)[O-]`?
AmpC no deterg: inactive

What do the screens show for `O=CC1=C(N2CCOCC2)/C(=C/c2ccc(Cl)cc2)CC1`?
AmpC no deterg: inactive; Sm TGR block: 22.4µM; AmpC detergent: inactive

Results for Oc1ccc(O)c2c1C1c3ccccc3C2c2ccccc21 ?
AmpC no deterg: inactive; Sm TGR block: 5µM; AmpC detergent: inactive

What do the screens show for `CNC(=S)NNC(=O)c1ccccc1Br`?
AmpC no deterg: inactive; Sm TGR block: inactive; AmpC detergent: inconclusive

Results for O=C(CCn1cnnn1)Nc1ccc(Cl)c(Cl)c1 ?
AmpC no deterg: inactive; AmpC detergent: inactive

What do the screens show for `Cc1ccc(CNC(=O)CN(C)C2=NS(=O)(=O)c3ccccc32)cc1`?
AmpC no deterg: inactive; Sm TGR block: inactive; AmpC detergent: inactive

Results for CCCCN(C(=O)c1cc(S(=O)(=O)N2CCCCCC2)ccc1OC)c1ccccc1 ?
AmpC no deterg: inactive; Sm TGR block: inactive; AmpC detergent: inactive

Screens (PubChem)
